A selection: hits, their analogues and other compounds. The true share with any hit is near 3.9%.
Tb PFK block – T. brucei PFK enzyme inhibition | O15648 | T. brucei PFK, ADP-Glo luminescence | Potency, µM (titrated, usually from 57.5 µM), inactives show at the top dose activity, negative = inhibition, hits mostly inhibitors | 0.17% of 330,000 active | AID 485367;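 further: 0% = uninhibited 1x PFK enzyme wells and -100% = no-enzyme wells; nearly all actives have a fitted effect of over 60% in size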
Target sequence (O15648 whole entry, looked up): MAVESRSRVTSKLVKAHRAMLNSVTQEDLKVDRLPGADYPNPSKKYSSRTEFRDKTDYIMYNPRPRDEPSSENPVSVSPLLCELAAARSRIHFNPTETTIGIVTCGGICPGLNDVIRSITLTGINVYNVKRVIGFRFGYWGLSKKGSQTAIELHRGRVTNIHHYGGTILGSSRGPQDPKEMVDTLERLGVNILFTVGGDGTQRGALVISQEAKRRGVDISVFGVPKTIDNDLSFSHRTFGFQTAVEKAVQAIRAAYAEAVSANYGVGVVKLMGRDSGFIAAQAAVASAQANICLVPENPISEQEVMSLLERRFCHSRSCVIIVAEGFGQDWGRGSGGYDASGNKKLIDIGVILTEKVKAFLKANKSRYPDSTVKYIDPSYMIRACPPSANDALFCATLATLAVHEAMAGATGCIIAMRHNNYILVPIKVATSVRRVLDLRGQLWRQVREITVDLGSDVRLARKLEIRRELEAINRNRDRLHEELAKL
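Activity is normalized to no-enzyme wells (full inhibition) and 1.25 nM enzyme wells (no inhibition). Reaction: 0.5 mM F6P, 0.1 mM ATP, 45 min RT, ADP-Glo luminescence; concentration-response curves fitted and classed by quality.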
PLK1 PBD inh – blocks phosphopeptide binding to human PLK1 polo-box domain. P53350. Potency, µM, without a hit: max response, negative = inhibition, actives largely listed as inhibitors. 2.8% of 360,000 active. Plk1 PBD binding of FITC phosphopeptide, fluorescence polarization; further: series mostly up to about 57 µM; on the % scale 0 is the no-effect control and ±100 the full control effect; nearly all actives have a fitted effect of over 65% in size
BRCA1 expr up – increases BRCA1 expression. 1.1% of 380,000 active. MCF7-BRCA1-FFLuc reporter, luminescence, 48 h; response scale: scaled: vehicle 0%, 10 µM genistein 100%. Potency, µM (doses to about 46.1 µM), for the others: at the top dose activation, usual class: activators; further: nearly all actives have a fitted effect of over 80% in size
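Quantitative HTS in MCF7 cells stably reporting BRCA1 expression via firefly luciferase. Compound treatment lasts 48 h at 37 °C in phenol-red free MEM. Activation is expressed relative to genistein at 10 microM and DMSO.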
VDR inhibitor – vitamin D3 receptor (human) inhibition. AID 504847. P11473. VDR-SRC2-3 peptide fluorescence polarization, 2 h. Potency, µM, without a hit: max response, negative = inhibition, actives largely listed as inhibitors. 0.93% of 400,000 active; further: on the % scale 0 is the no-effect control and ±100 the full control effect
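Fluorescence polarization assay measuring small-molecule disruption of VDR binding to the coregulator peptide SRC2-3. Compounds were pin-transferred (23 nl) into the reagent mix and incubated 2 h at room temperature before reading.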
TbPYK confirm – Trypanosoma brucei pyruvate kinase inhibition, cherry-pick confirmation; shares compounds with PLK1 PBD inh; recombinant TbPYK, Kinase-Glo ATP luminescence; Potency, µM (highest dose often 76.9 µM), inactives show top-dose activity change, negative = inhibition, most hits filed as inhibitors; 67% of 890 active; further: on the % scale 0 is the no-effect control and ±100 the full control effect; nearly all actives have a fitted effect of over 70% in size
TbPYK orthogonal – orthogonal confirmation of Trypanosoma brucei pyruvate kinase inhibitors. shares compounds with PLK1 PBD inh. recombinant TbPYK, ADP-Glo luminescence, 60 min. Potency, µM (doses to about 76.9 µM), without a hit: top-dose activity change, negative = inhibition, most hits filed as inhibitors. 62% of 890 active. AID 720584; further: on the % scale 0 is the no-effect control and ±100 the full control effect; nearly all actives have a fitted effect of over 75% in size
Starred values were filed as active, the others as inactive; ? = inconclusive; . = not tested or not shown. The call rests on the fitted dose curve; in most records, active means well fitted curve in the direction sought with a large enough effect; inconclusive means small, poorly fitted or top-dose-only effect, or another doubt; inactive means no such curve, though single readings can be large; an effect the other way counts as inactive or inconclusive. Potency means the concentration at half of the fitted maximal effect.

SMILES | Tb PFK block | PLK1 PBD inh | BRCA1 expr up | VDR inhibitor | TbPYK confirm | TbPYK orthogonal
O=C(NCc1ccc(F)cc1)C1CCN(c2ncnc3c2nc2n3CCCCC2)CC1 | . | . | . | 10% | . | .
CCn1c(C)nc2cc(C(=O)NNC(=S)Nc3ccccc3)ccc21 | 1% | ? | ? | 7% | . | .
C[C@H]1CN([C@@H](C)CO)C(=O)CCCn2cc(nn2)CO[C@@H]1CN(C)C(=O)CCC(F)(F)F | . | -17% | 12% | . | . | .
Cc1cccc(N2CCN(C(=O)C3CCN(S(=O)(=O)Cc4ccccc4)CC3)CC2)c1C | . | . | . | 8% | . | .
N#CC1=C2SCN(Cc3ccccc3)CN2C(=O)CC1c1ccccc1F (centres undefined) | -10% | 17µM* | 10% | 50µM* | 1.8µM* | 1.6µM*
CCOc1cc(Br)cc(/C=C2\SC(=Nc3ccccc3)NC2=O)c1O | 3% | ? | -4% | ? | . | .
CC(=O)Nc1ccc(C(=O)CSc2nnc(-c3ccc(O)cc3)n2CC2CCCO2)cc1 (centres undefined) | -6% | -17% | 12% | -3% | 16µM* | ?
O=C(Cc1ccccc1)Nc1cccc(N2C(=O)C=CC2=O)c1 | ? | 5.3µM* | ? | ? | 5.6µM* | 8.9µM*
Cc1ccc(OCCCN2C(=O)C(=O)c3cccc(C)c32)cc1 | -3% | ? | 0% | ? | . | .
Cc1ccc(C2=NC(=O)/C(=C/c3cc(O)c(O)c(Br)c3)S2)cc1 | ? | ? | -32% | ? | 32µM* | ?
Cc1cc(NC(=O)CSc2nc(N)c(NC(=O)c3ccccc3)c(=O)[nH]2)no1 | 1% | -15% | -3% | -5% | . | .
Cc1cc(C)cc(N2C(=O)C=CC2=O)c1 | . | 3µM* | -78% | 40µM* | 10µM* | 14µM*
CN=c1nc(-c2ccccc2)n(-c2ccccc2)s1 | -7% | 3µM* | 14% | 50µM* | 0.89µM* | 1.8µM*
Cc1ccc(C2CC(=O)N3CN(c4ccc(Br)cc4)CSC3=C2C#N)o1 (centres undefined) | 0% | -13% | 2% | 45µM* | 32µM* | 16µM*
N#Cc1cc2c(nc1SCC(=O)N1CCCCC1)CCCCC2 | . | 27µM* | 42% | ? | 13µM* | 13µM*
Cc1onc(-c2c(F)cccc2Cl)c1C(=O)NC1C(=O)N2C1SC(C)(C)C2C(=O)O (centres undefined) | . | . | . | 10% | . | .
CN1c2ccccc2N(C)C1(C)c1ccccc1 | -7% | 4.2µM* | -99% | ? | 3.2µM* | 5µM*
CNc1cncc(-c2ccc(C)cc2)n1 | . | 1% | ? | . | . | .
N#C/C(=C/c1ccc(N2CCOCC2)o1)c1ccc(Br)cc1 | -19% | 17% | -32% | 35µM* | ? | 35µM*
CCn1nnnc1SCC(=O)N1CCc2ccccc21 | . | -15% | 69% | ? | . | .
CC1(C)CC(=O)C(C(c2ccco2)C2C(=O)CC(C)(C)CC2=O)C(=O)C1 | ? | 6.7µM* | 7% | ? | 11µM* | ?
O=C(NCC1CCCO1)C(C(=O)c1ccccc1)n1ccccc1=O (centres undefined) | 2% | -4% | 2% | -12% | . | .
C[C@@H]1CCCCO[C@H](CN(C)Cc2ccc(Cl)c(Cl)c2)[C@@H](C)CN([C@H](C)CO)C(=O)c2cc(N(C)C)ccc2O1 | . | -2% | 3% | . | 6.3µM* | 6.3µM*
COc1cc(/C=N/N2CCN(Cc3ccc(C)cc3)CC2)cc(OC)c1O | -4% | -5% | -12% | -23% | 22µM* | 28µM*
Cc1c([N+](=O)[O-])cc(N2C(=O)C=CC2=O)cc1[N+](=O)[O-] | . | 2.7µM* | -4% | -7% | 4µM* | 7.9µM*
SMILES | Tb PFK block | PLK1 PBD inh | BRCA1 expr up | VDR inhibitor | TbPYK confirm | TbPYK orthogonal
CCCNC(=O)Cn1nc(-c2ccc(C)cc2)c2cnc3ccc(CC)cc3c21 | . | . | . | 4% | . | .
CCCC(NC(=O)CCl)c1ccccc1 (centres undefined) | 3% | -9% | -15% | -17% | . | .
Cc1cccc(C)c1NC(=O)C1(C)CN(S(C)(=O)=O)CC(=O)N1CCCn1ccnc1 (centres undefined) | . | 1% | . | . | . | .
Cc1cccc(OCC(=O)Nc2ccccc2C(=O)OCc2cc(=O)n3nc(C4CC4)sc3n2)c1 | . | . | . | 11% | . | .
CC(=O)NCCc1nc2cc(NC(=O)c3ccc(F)cc3)ccc2n1C | -4% | 4% | -35% | -18% | . | .
CN1CCOc2ccc(S(=O)(=O)N3CCN(S(=O)(=O)c4c(F)cccc4F)CC3)cc21 | 6% | . | . | . | . | .
O=C(N/N=C/c1ccc(N2CCOCC2)o1)c1cccc([N+](=O)[O-])c1 | -8% | ? | 9% | ? | ? | 32µM*
Cc1ccc(NC2CCCN(C(=O)c3ccc4nccnc4c3)C2)cc1C (centres undefined) | 2% | -5% | 4% | -3% | . | .
O=C(CSc1nnc(-c2ccco2)n1CC1CCCO1)c1ccc(F)cc1 (centres undefined) | 1% | 2.7µM* | 36% | -29% | ? | 40µM*
COC(=O)c1ccc2nc(-c3ccco3)c(Cc3ccccc3C(F)(F)F)n2c1 | . | ? | -18% | . | ? | ?
COc1ccc(C)cc1NC(=O)C(OC(=O)c1cnccn1)c1ccccc1 (centres undefined) | 0% | 1% | -32% | -11% | . | .
CCCc1cc(=O)oc2cc(C)cc(OC(=O)c3ccco3)c12 | -8% | -8% | 0% | -6% | 6% | -11%
COc1cc2nccc(Oc3ccc(NC(=O)Nc4ccc(F)cc4F)c(F)c3)c2cc1OC | . | . | . | 4% | . | .
CCn1cc(/C=C/C(=O)Nc2ccn(Cc3c(F)c(F)cc(F)c3F)n2)cn1 | -4% | -17% | -20% | ? | 7.9µM* | 13µM*
COC(=O)C(C)Sc1ncnc2c1c(-c1ccccc1)cn2-c1ccc(F)cc1 (centres undefined) | . | . | . | -23% | . | .
CCc1ccc(OCc2cc(=O)n3c4c(sc3n2)CCCC4)cc1 | . | . | 20% | -1% | . | .
O=C1ON=C(c2ccc([N+](=O)[O-])cc2)/C1=C/c1ccccc1O | 3% | 1.7µM* | -12% | 79µM* | ? | -28%
Cn1cnc([N+](=O)[O-])c1Sc1nc(N)nc2c1ncn2C1CC(O)C(CO)O1 (centres undefined) | . | 2% | -82% | 10% | . | .
CCOC(=O)C(=C1Nc2ccccc2N1)n1c(-c2ccco2)nc2ccccc21 | . | ? | 1% | . | -72% | 35µM*
COc1ccc(-c2ccc(C(=S)N3CCN(C(C)=O)CC3)o2)cc1 | -6% | 24µM* | 1% | 79µM* | 22µM* | 32µM*
CS(=O)(=O)c1ccc2nc(NC(=O)c3ccccc3)sc2c1 | 1% | -9% | ? | -17% | . | .
Cc1ccc(NC(=O)/C(C#N)=N/Nc2ccc(C(=O)O)cc2)c(C)c1 | 5% | 1% | -4% | 1% | . | .

Bioassay records: PubChem, National Center for Advancing Translational Sciences (NCATS)
